High-throughput results (PubChem BioAssay)
Sampled rows, rich in hits. Any-hit rate of the full collection: about 0.72%.
Phagocytosis inh – inhibitors of macrophage phagocytosis, primary screen, imaging, J774A.1 cells, IgG beads. J774A.1 macrophage IgG-bead phagocytosis. inhibition, % at 5 µM. 0.07% of 110,000 active. AID 1029, 2008;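 active = inhibition above the mean of the plate negative controls plus 5 SD, cut at about 13% in these data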;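 also: phagocytic index as fraction of beads internalized from green versus red external bead signal; plate controls were DMSO negative control for no effect and cytochalasin-D positive control for full effect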
MRP1 act – H69AR viability gain despite doxorubicin, primary screen, MRP-1 activator project, H69AR cells, CellTiter-Glo. 0.61% of 140,000 active. viability rescue. viability increase, % at 10 µM;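 active = viability gain under doxorubicin at or above a set limit, the compound median plus 3 SD, cut at about 4.7% in these data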;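 also: MRP-1 overexpressing cells given doxorubicin 25 µM after compound pretreatment; 18-22 h compound pretreatment then 72 h with doxorubicin before readout; 0% = doxorubicin-only wells and 100% = vehicle-treated cells without doxorubicin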
MRP resist rev – reversal of MRP1-mediated doxorubicin resistance, primary screen, H69AR cells, doxorubicin co-treatment; 0.04% of 85,000 active; AID 602, 2007; H69AR cells + 2 uM doxorubicin, CellTiter-Glo, 72 h; differential viability (reversal), % at 10 µM;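 active = viability drop by adding the cancer drug above about 55%, with treated viability meeting a 40% cutoff, limit read from the data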;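 also: viability without doxorubicin minus viability with 2 µM doxorubicin for each compound; larger differential means the compound sensitizes cells more to doxorubicin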
* hit, by the source's call; / = not tested or not shown; [ ] = dose if it differs, or a comment.

SMILES	Phagocytosis inh	MRP1 act	MRP resist rev
Cc1nn(CC(=O)NCc2ccc(Cl)cc2)c(C)c1[N+](=O)[O-]	-2	-2	/
CCc1nnc(NC(=O)CSc2ccc(-c3nc4ccc(C)cc4[nH]3)cn2)s1	22	1	/
O=C(CCCOc1ccc(Cl)cc1Cl)N/N=C/c1ccccc1O	-6	-3	/
CCn1cc(C(=O)O)c(=O)c2cc(F)c(N3CCNCC3)cc21	/	1	-9
CC(C)Cn1c2c(c(O)c(C(=O)Nc3ccc(F)cc3)c1=O)CCCC2	-1	6.3*	-9
CC(CCc1ccccc1)NC(=O)CN1CCN(Cc2ccc(Cl)cc2)C1=O (configuration not stated)	0	7.3*	-9
COC(=O)CN1C(=S)N(c2ccc(Cl)cc2)C(=O)C1CC(=O)Nc1ccc(F)cc1 (configuration not stated)	-7	-2	/
CCCCc1nnc(NC(=O)CSc2nc(=O)cc(N)n2-c2ccccc2)s1	/	3	-4
c1cnc(SCCOc2cccc3ccccc23)nc1	0	1	10
CCc1nnc(NC(=O)c2ccc(S(=O)(=O)N3CCCCCC3)cc2)s1	/	5.4*	1
Cc1ccc(-n2nc(CN3CCOCC3)c(-c3ccccc3)c2N)cc1Cl	-2	-3	/
O=C(CNC(=O)c1ccc(-c2ccccc2)cc1)OCc1c(F)cccc1Cl	-1	0	/
Cc1ccccc1Cn1nc(C)c(NC(=O)c2noc3c2CC(C(C)(C)C)CC3)c1C (configuration not stated)	2	3	-7
Brc1ccc(OCc2nc(-c3ccccn3)n[nH]2)cc1	-2	8.4*	-43
O=C(C(c1ccccc1)c1ccccc1)N1CCN(CCN2C(=O)c3cccc4cccc(c34)C2=O)CC1	-11	2	/
CCNC(=O)NC(=O)CSc1nc2ccccc2n1CCOC	2	-1	6
CC1CCc2cc(F)ccc2N1C(=O)CSc1nnc2c(n1)[nH]c1ccccc12 (configuration not stated)	/	-6	/
NC1C2CN(c3nc4c(cc3F)c(=O)c(C(=O)O)cn4-c3ccc(F)cc3F)CC12 (configuration not stated)	-1	6.6*	/
CCc1ccc(Nc2nnc(SC3CCOC3=O)s2)cc1 (configuration not stated)	/	3	/
CC(C)(C)NC(NC(=O)Cc1ccccc1)C(Cl)(Cl)Cl (configuration not stated)	/	5.3*	/
Nc1nc(C23CC4CCC(CC(C4)C2)C3)cs1	-1	1	/
CC(NC(=O)COC(=O)CC(c1ccccc1)c1ccccc1)c1ccccc1 (configuration not stated)	-3	0	/
CCOC(=O)N1CCC(NC(=O)C2CCN(S(=O)(=O)c3cccs3)CC2)CC1	44*	-1	12
CCCCNC(=O)c1nc2ncc(Br)cn2n1	193*	0	-11
Cc1nnc(NC(=O)C(C)Oc2ccc3c(C)cc(=O)oc3c2)s1 (configuration not stated)	4	7.7*	3
SMILES	Phagocytosis inh	MRP1 act	MRP resist rev
Cc1ccc(N2C(=O)C3C4C=CC(CNC(=S)Nc5cccc(Cl)c5)(O4)C3C2=O)cc1 (configuration not stated)	/	-3	/
Cn1c(SCc2c(Cl)cccc2Cl)nc(C(F)(F)F)cc1=O	1	-1	/
COc1ccc(Cc2nnc(N/N=C/c3ccc(O)cc3O)[nH]c2=O)cc1OC	-9	6.0*	/
CCOC(=O)Cc1csc(NC(=S)NC(=O)c2ccc(C)cc2)n1	-6	2	/
O=C(NCc1ccccc1Cl)c1ccc2nc[nH]c2c1	-5	-1	/
COc1ccc(NC(=O)CC2C(=O)N(c3ccc(Cl)cc3)C(=S)N2CCc2ccncc2)cc1 (configuration not stated)	/	-5	/
C/C(=C/Cc1c(O)cc2oc(C)cc(=O)c2c1O)COC1OC(CO)C(O)C(O)C1O (configuration not stated)	/	-3	/
O=C(NNC(=O)c1cccnc1)Nc1cccc(Cl)c1Cl	-4	0	/
O=C(Nc1cccc(S(=O)(=O)N2CCCCC2)c1)Nc1ccc(Cl)cc1Cl	-12	-5	/
CCOc1ccc(-c2nc(C#N)c(NCC(C)C)o2)cc1	0	6.8*	6
O=C(O)c1ccc(CNCc2ccc(Cl)cc2)cc1	1	2	/
O=C(CCC(=O)Nc1ccccc1)NNC(=O)C(c1ccccc1)c1ccccc1	-9	-1	/
CC(OC(=O)c1snc(C(=O)NC2CCCCC2)c1N)C(=O)NC(C)(C)C (configuration not stated)	/	6.2*	-13
CCOC(=O)CN1C(=O)C(C)(C)Oc2ccc(C(=O)Nc3ccccc3OC)cc21	0	5.3*	-6
Cn1c(N/N=C\c2cccc(O)c2)cc(=O)n(C)c1=O	-4	1	/
Cc1cccc2c3nc4ccccc4nc3n(CCCN3C(=O)c4ccccc4C3=O)c12	-10	5.2*	/
COc1ccc(/C=C/C(=O)NCCSCc2ccco2)cc1	-1	-1	/
